Measured values reported in PubChem BioAssay (NCI).
This is part of a sample that, as a whole, favours compounds with a hit. Of some 83,000 tested, about 20% had one in any assay.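 Negative percent growth values reflect cell death: -40 means 40% of the cells present at the start died, and -100 means all died.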 Unmarked numbers belong to inactive results. Active and inactive are the calls of the source. The calls were made as follows: active = growth percent below 10; inactive = the rest.

Experiments:
Experiment in all cases: NCI-60 one-dose screen, 48 h (100 = growth as untreated, 0 = no growth, -100 = all killed)
Details in all cases: 10 µM unless noted
[1] = tested on: HCT-15 colon
[2] = tested on: HT29 colon
[3] = tested on: SNB-75 CNS
[4] = tested on: SNB-19 CNS
[5] = tested on: U251 CNS
[6] = tested on: PC-3 prostate
[7] = tested on: SK-MEL-5 melanoma
[8] = tested on: UACC-62 melanoma
[9] = tested on: LOX IMVI melanoma
[10] = tested on: SK-MEL-28 melanoma
[11] = tested on: EKVX NSCLC
[12] = tested on: SN12C renal
[13] = tested on: UO-31 renal
[14] = tested on: TK-10 renal
[15] = tested on: ACHN renal
[16] = tested on: CAKI-1 renal
[17] = tested on: A498 renal
[18] = tested on: CCRF-CEM leukemia
[19] = tested on: MOLT-4 leukemia

| Structure (SMILES) | growth [1] | growth [2] | growth [3] | growth [4] | growth [5] | growth [6] | growth [7] | growth [8] | growth [9] | growth [10] | growth [11] | growth [12] | growth [13] | growth [14] | growth [15] | growth [16] | growth [17] | growth [18] | growth [19] |
| --- | --- | --- | --- | --- | --- | --- | --- | --- | --- | --- | --- | --- | --- | --- | --- | --- | --- | --- | --- |
| CNC(=O)c1ccc(Nc2ncc(C(F)(F)F)c(NCc3nccnc3N(C)S(C)(=O)=O)n2)cc1 | 1.88% (active) | -11.9% (active) | -44.7% (active) | 7.45% (active) | 1.49% (active) | 10.5% | -49.5% (active) | -70% (active) | 0.319% (active) | 1.14% (active) | -4.53% (active) | 5.6% (active) | -6.92% (active) | -21.5% (active) | 3.54% (active) | 0.765% (active) | -42.2% (active) | 4.49% (active) | -9.42% (active) |
| COc1cc(N2CCC(N3CCN(C)CC3)CC2)ccc1Nc1ncnc(Nc2ccccc2S(=O)(=O)C(C)C)n1 | 103% | 84.1% | 101% | 98.6% | 101% | 93.7% | 110% | 102% | 103% | 105% | 105% | 107% | 98.7% | 108% | 98.5% | 104% | 114% | 92.9% | 89.9% |
| CNC(=O)c1cc(Oc2ccc3nc(NC(=O)Nc4ccc(Cl)c(C(F)(F)F)c4)sc3c2)ccn1 | 23.5% | 3.52% (active) | -58.8% (active) | 33.5% | -9.69% (active) | 12.4% | 25.7% | 8.48% (active) | 1.46% (active) | 34.7% | 9.24% (active) | 15.6% | -7.14% (active) | -55.1% (active) | -22.2% (active) | 53.4% | 30% | 27.8% | 38% |
| C#Cc1cccc(Nc2ncnc3cc(OC)c(OCCCCCCC(=O)NO)cc23)c1 | 7.16% (active) | -13.4% (active) | 2.04% (active) | 7.79% (active) | -58.1% (active) | 10.4% | -91.4% (active) | -78.3% (active) | -89.3% (active) | -29.5% (active) | 25% | 5.37% (active) | -16.8% (active) | -48% (active) | -30.1% (active) | -68.6% (active) | -86.3% (active) | 3.23% (active) | -1.32% (active) |
| C#Cc1cccc(Nc2ncnc3cc4c(cc23)OCCOCCOCCO4)c1 | 68.8% | 57% | 57.7% | 60.9% | 57% | 57.3% | 58.1% | 32.9% | 51% | 57.6% | 42.5% | 42% | 27.2% | 7.84% (active) | 16.3% | 28.4% | 24.1% | 73.3% | 53.3% |
| Cc1ccc(F)c(NC(=O)Nc2ccc(-c3cccc4[nH]nc(N)c34)cc2)c1 | 7.06% (active) | 2.74% (active) | 29.8% | 27.2% | 12.9% | 30.8% | 34.6% | 37.1% | -8.35% (active) | 36.1% | 21.9% | 24.9% | 17.6% | 2.19% (active) | 15.4% | 31.8% | 30.1% | 11.4% | 15.5% |
| Cc1nc2cc(-c3nn(C(C)C)c4ncnc(N)c34)ccc2o1 | 1.74% (active) | -8.06% (active) | -70.1% (active) | -4.62% (active) | -15.3% (active) | 3% (active) | -49.2% (active) | -53% (active) | -21.1% (active) | -34.3% (active) | -10.3% (active) | 1.14% (active) | -35.7% (active) | -47% (active) | -13.4% (active) | -36.7% (active) | -55.5% (active) | 6.03% (active) | -8.69% (active) |
| Cn1c(=O)c(F)c(Nc2ccc(I)cc2F)c2c(=O)n(C[C@@H](O)CO)cnc21 | 54.6% | 7.51% (active) | 62.7% | 42.6% | 31.4% | 68.4% | 36.3% | 0.259% (active) | 15.3% | 0.0364% (active) | 46.6% | 40.1% | 22.8% | 41.2% | 50.7% | 41.7% | -30.7% (active) | 66.8% | 73.7% |
| C[C@@H](Oc1cc(-c2cnn(C3CCNCC3)c2)cnc1N)c1c(Cl)ccc(F)c1Cl | -5.99% (active) | -49.4% (active) | -67.7% (active) | 3.67% (active) | -71.9% (active) | -5.54% (active) | -99.8% (active) | -83.5% (active) | -90.8% (active) | -84.7% (active) | 0.0738% (active) | -41% (active) | -73.4% (active) | -36.2% (active) | -45.9% (active) | -64.1% (active) | -68.3% (active) | -19.5% (active) | -34.5% (active) |
| COc1ncc(-c2ccc3nccc(-c4ccnnc4)c3c2)cc1NS(=O)(=O)c1ccc(F)cc1F | -15% (active) | -10.4% (active) | -29.8% (active) | -42.8% (active) | -62.3% (active) | -0.788% (active) | -95.8% (active) | -67.4% (active) | -42.8% (active) | -17.4% (active) | -7.55% (active) | 16.4% | -25.7% (active) | -44.7% (active) | 15.3% | -19.8% (active) | -48.2% (active) | 1.61% (active) | -11.9% (active) |
| COc1cc2ncnc3c2cc1OCCCCCN(C)Cc1ccc(Br)cc1N3 | 19.5% | 28.9% | 74.5% | 88.4% | 68.6% | 39% | 72.7% | 43.8% | 32.8% | 74.8% | 21.4% | 32.5% | 11.2% | 3.42% (active) | 8.64% (active) | 19.3% | 60.9% | 51.8% | 22.1% |
| CN(C[C@@H]1COCCO1)S(=O)(=O)Nc1ccc2ccc3ncc(-c4cnn(C)c4)cc3c(=O)c2c1 | 26% | 51.3% | 13.6% | 80.7% | 37.4% | 45.6% | 36% | 36.2% | 30.1% | 59.7% | 52.9% | 38.9% | 8.44% (active) | 37.2% | 22.2% | 7.99% (active) | -19% (active) | 34.9% | 21.1% |
| C/C(=C(/c1ccc(Cl)cc1)c1ccc(OCCN2CCCCCC2)cc1)c1ccccc1 | 20.3% | 8.45% (active) | 88.4% | 88.4% | 73.1% | 69.3% | 69.5% | 90% | 62.6% | 88% | 70.2% | 87.6% | 70.9% | 101% | 96.3% | 96.9% | 86% | 68.9% | 82% |
| C=CC(=O)N1CCC[C@H](n2c(=O)n(-c3ccc(Oc4ccccc4)cc3)c3c(N)ncnc32)C1 | 98.3% | 68.9% | 113% | 79.1% | 89.2% | 87.9% | 94.1% | 81.2% | 72.4% | 113% | 57.4% | 71% | 50.5% | 27.6% | 41.2% | 69.1% | 81.2% | 82.3% | 68.5% |
| O=c1sn(-c2cccc3ccccc23)c(=O)n1Cc1ccccc1 | 104% | 100% | 105% | 101% | 97.1% | 89.9% | 104% | 92.6% | 99.9% | 114% | 108% | 94.8% | 86.3% | 95.5% | 106% | 99% | 102% | 64.9% | 39.1% |
